# Source: paper PMC5540273 (PLoS ONE, 2017)
# Experiments:
# Conditions in all cases: concentration: 1 μM, replicates: in singlicate; n = 1
# ACVR1 = system: ACVR1
# ACVR2A = system: ACVR2A
# ACVR2B = system: ACVR2B
# ACVRL1 = system: ACVRL1
# ADCK3 = system: T1, ADCK3
# T1 construct: gene CABC1
# ADCK4 = system: ADCK4
# AKT1 = system: AKT1
# AKT2 = system: AKT2
# AKT3 = system: AKT3
# ALK = system: ALK
# 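Also: KINOMEscan kinase panel screen.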
SMILES,%Inh (ACVR1) [%],%Inh (ACVR2A) [%],%Inh (ACVR2B) [%],%Inh (ACVRL1) [%],%Inh (ADCK3) [%],%Inh (ADCK4) [%],%Inh (AKT1) [%],%Inh (AKT2) [%],%Inh (AKT3) [%],%Inh (ALK) [%]
Cc1nccc(-c2c(-c3ccc(F)cc3)ncn2CCCN2CCOCC2)n1.Cl [SB-282975],5,53,7,19,37,0,28,0,0,9
Nc1cccc(-c2ccc3c(N)n[nH]c3c2)n1 [GSK2192730],0,0,9,0,1,0,0,0,0,21
COc1ccc(Nc2nccc(N3CCC(NC(=O)c4cc5ccccc5s4)C3)n2)cc1 (stereo not shown) [GSK1379738],0,0,0,0,0,37,0,5,0,25
CC(=O)c1c(C)c2cnc(Nc3ccc(N4CCNCC4)cn3)nc2n(C2CCCC2)c1=O,0,0,0,0,0,0,0,0,11,5
Nc1ncnc2occ(-c3ccc4c(c3)CCN4C(=O)Cc3cc(F)ccc3F)c12 [GSK2645446],0,0,0,0,8,0,0,0,0,0
FC(F)(F)c1ccccc1-c1cc(-c2c[nH]nc2-c2ccccn2)ccn1 [GW679396],0,3,17,0,4,0,0,7,16,18
CCc1ccc(-c2ccc3c(c2)-c2n[nH]cc2S(=O)(=O)N3C)cc1,0,13,22,0,9,0,3,0,0,0
COc1cccc(C2=C(Nc3cc(Cl)c(O)c(Cl)c3)C(=O)NC2=O)c1 [SB-390767],20,0,2,19,1,0,0,0,0,29
Cc1ccccc1-c1cc(-c2c[nH]nc2-c2ccccn2)ccn1 [GW680061],9,0,0,0,1,12,0,3,0,22
Cc1ccc(-c2nc(Nc3ccncc3)c3ccccc3n2)s1 [GSK189015],34,17,11,29,21,4,55,19,3,26
Cc1ccc(NC(=O)Nc2ccccc2)cc1-c1ccc(C(=O)Nc2ccncc2)cc1 [GSK1398471],0,0,0,0,19,14,1,4,0,21
Cc1ccc(NC(=O)Nc2ccccc2F)cc1-c1ccc(C(=O)Nc2ccncc2)cc1 [GSK1398477],32,21,14,5,22,25,0,22,0,25
COC(=O)C(NC(=O)NC1CCN(c2ccnc(Nc3ccc(F)cc3)n2)C1)c1ccccc1 (stereo not shown) [GSK1379712],4,0,11,0,0,22,0,0,0,19
CC(C)c1cc(-c2ccc3c(N)n[nH]c3c2)nc(N)n1 [GSK2250882],0,0,0,0,13,37,0,17,0,0
CCn1c(-c2ccccc2)nc2cnccc21 [SB-733416],23,20,15,10,8,0,0,14,0,36
CSc1ccc(-c2nc3n(c2-c2ccncc2)CCC3)cc1 [SKF-105561],5,0,2,21,0,0,6,0,6,8
O=c1cc(N2CCOCC2)nc2n(Cc3ccccc3F)ccn12 [GSK2297428],0,0,0,0,13,8,0,0,0,0

SMILES,%Inh (ACVR1) [%],%Inh (ACVR2A) [%],%Inh (ACVR2B) [%],%Inh (ACVRL1) [%],%Inh (ADCK3) [%],%Inh (ADCK4) [%],%Inh (AKT1) [%],%Inh (AKT2) [%],%Inh (AKT3) [%],%Inh (ALK) [%]
COC(=O)c1cccc(NC(=O)NC2CCN(c3ccnc(Nc4ccc(F)cc4)n3)C2)c1 (stereo not shown) [GSK1379725],0,0,0,0,4,23,0,0,0,17
COc1nccc(-c2c(-c3ccc(F)cc3)ncn2CCCN2CCOCC2)n1 [SB-282852],0,0,0,0,0,18,0,3,3,25
Fc1ccc(-c2nc[nH]c2-c2ccncc2)cc1 [SB-217360],0,5,50,0,0,18,4,0,0,10
CNC(=O)c1ccc(C)c(-n2c(C)cc(OCc3ccc(F)cc3F)c(Br)c2=O)c1,0,0,2,0,0,0,0,2,0,0
O=C(Nc1n[nH]c2cc(-c3ccsc3)ccc12)C1CC1 [SB-732932],28,26,45,0,0,0,0,21,9,9
O=c1cc(N2CCOCC2)nc2n(Cc3cccc(Cl)c3Cl)c3ccccc3n12 [GSK2299009],0,0,0,6,13,36,0,21,0,25
CC(=O)c1c(C)c2cnc(Nc3ccn(C)n3)nc2n(C2CCCC2)c1=O,16,0,0,0,0,0,3,23,0,6
COc1cccc(NC(=O)Nc2ccc(C)c(-c3ccc(C(=O)Nc4ccncc4)cc3)c2)c1 [GSK1398474],0,0,12,0,30,12,0,16,0,23
c1ccc(-c2ccnc3[nH]ccc23)cc1 [SB-693578],0,0,0,0,6,40,0,6,0,33
Cn1cncc1-c1cc2c(Nc3ccc(OCc4ccccc4)cc3)ncnc2cn1 [GW281179],5,0,18,0,7,24,0,5,0,23
CNc1cc(-c2ccc3c(N)n[nH]c3c2)nc(N)n1 [GSK2224810],29,43,56,0,13,13,0,0,0,5
CC(=O)c1cccc(NC(=O)NC2CCN(c3ccnc(Nc4ccc(F)cc4)n3)C2)c1 (stereo not shown) [GSK1379710],0,10,13,0,25,41,0,2,0,25
Fc1ccc(-c2nc3n(c2-c2ccncc2)CCS3)cc1 [GI98581],0,0,20,0,13,23,0,13,9,28
CS(=O)(=O)CCNCc1nc(-c2ccc3ncnc(Nc4ccc5c(cnn5Cc5ccccc5)c4)c3c2)cs1.Cl.Cl [GW569716],1,0,0,0,10,54,0,2,0,31
CS(=O)(=O)CCNCc1nc(-c2ccc3ncnc(Nc4ccc(OCc5ccccc5)c(Cl)c4)c3c2)cs1.Cl [GW582764],0,17,0,0,9,45,0,31,0,35
CNc1nc(-c2ccc3c(N)n[nH]c3c2)cc(N2C[C@@H](C(=O)NC3CCCCC3)OC[C@H]2C)n1 [GSK2375584],18,0,35,0,24,18,0,22,0,0
COc1cc2ncnc(Nc3cccc(Br)c3)c2cc1OC.Cl [GI230329],0,0,0,0,19,52,0,0,16,0
